# Laboratory results reported in PubChem BioAssay AID1159580 (chemical genetic matrix, 2015).
# The whole screen tested about 5,500 compounds, of which about 2,000 (36%) were called active. About 18% were inconclusive and are not listed. Some of the results follow. Unmarked numbers belong to inactive results. No stated cut-off is given here; in the data, active means normalized growth mostly below about 0.91 (no sharp cut-off); inconclusive means no clear call, values can overlap the other calls; inactive means mostly above about 0.92.
# Experiment: chemical genetic growth profiling, strain panel (AID 1159580);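 further: tested at 20 µM; growth read once vehicle control cultures reached saturation at 30 °C; 1 = growth at the plate median or of vehicle wells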
# Conditions: S. cerevisiae deletion strains, growth OD
smiles,measurement,setting,value
Clc1ccc(C(OCCN2CCCCC2)c2ccccc2)cc1 (stereo not drawn),normalized growth,"locus YAL013W, strain DEP1, stronger effect = lower value",1
same,normalized growth,"locus YAL021C, strain ccr4, stronger effect = lower value",0.954
same,normalized growth,"locus YAL026C, strain drs2, stronger effect = lower value",1.02
same,normalized growth,"locus YAL030W, strain snc1, stronger effect = lower value",1.01
same,normalized growth,"locus YBL061C, strain skt5, stronger effect = lower value",1.02
same,normalized growth,"locus YBR009C, strain hhf1, stronger effect = lower value",1
same,normalized growth,"locus YBR021W, strain FUR4, stronger effect = lower value",0.833 (active)
same,normalized growth,"locus YBR023C, strain chs3, stronger effect = lower value",1.02
same,normalized growth,"locus YBR171W, strain sec66, stronger effect = lower value",1.02
same,normalized growth,"locus YBR229C, strain ROT2, stronger effect = lower value",0.999
same,normalized growth,"locus YBR231C, strain swc5, stronger effect = lower value",1.01
same,normalized growth,"locus YBR279W, strain paf1, stronger effect = lower value",1.02
same,normalized growth,"locus YCL011C, strain gbp2, stronger effect = lower value",1.03
same,normalized growth,"locus YCL016C, strain dcc1, stronger effect = lower value",1.03
same,normalized growth,"locus YCL029C, strain bik1, stronger effect = lower value",1.01
same,normalized growth,"locus YCL061C, strain MRC1, stronger effect = lower value",1.02
same,normalized growth,"locus YCL069W, strain vba3, stronger effect = lower value",1.02
same,normalized growth,"locus YCR088W, strain abp1, stronger effect = lower value",1.02
same,normalized growth,"locus YDL005C, strain med2, stronger effect = lower value",1.01
same,normalized growth,"locus YDL035C, strain GPR1, stronger effect = lower value",0.986
same,normalized growth,"locus YDL040C, strain nat1, stronger effect = lower value",1.02
same,normalized growth,"locus YDL074C, strain BRE1, stronger effect = lower value",0.947
same,normalized growth,"locus YDL101C, strain DUN1, stronger effect = lower value",1
same,normalized growth,"locus YDL134C, strain PPH21, stronger effect = lower value",0.995
same,normalized growth,"locus YDL185W, strain tfp1, stronger effect = lower value",1
same,normalized growth,"locus YDL192W, strain arf1, stronger effect = lower value",1.01
same,normalized growth,"locus YDR001C, strain nth1, stronger effect = lower value",1.02
same,normalized growth,"locus YDR069C, strain doa4, stronger effect = lower value",0.969
same,normalized growth,"locus YDR101C, strain arx1, stronger effect = lower value",0.982
same,normalized growth,"locus YDR137W, strain rgp1, stronger effect = lower value",1.21 [resistant] (active)
same,normalized growth,"locus YDR150W, strain NUM1, stronger effect = lower value",1.01
same,normalized growth,"locus YDR159W, strain sac3, stronger effect = lower value",1.03
same,normalized growth,"locus YDR162C, strain NBP2, stronger effect = lower value",0.993
same,normalized growth,"locus YDR195W, strain ref2",1.07
same,normalized growth,"locus YDR297W, strain sur2, stronger effect = lower value",1.03
same,normalized growth,"locus YDR318W, strain mcm21, stronger effect = lower value",0.983
same,normalized growth,"locus YDR334W, strain swr1, stronger effect = lower value",1.03
same,normalized growth,"locus YDR335W, strain msn5, stronger effect = lower value",1.03
same,normalized growth,"locus YDR388W, stronger effect = lower value",0.924 (active)
same,normalized growth,"locus YDR392W, strain spt3, stronger effect = lower value",1.04
same,normalized growth,"locus YDR502C, strain sam2, stronger effect = lower value",0.983
same,normalized growth,"locus YEL003W, strain gim4, stronger effect = lower value",1.01
same,normalized growth,"locus YEL037C, strain rad23, stronger effect = lower value",1.02
same,normalized growth,"locus YEL061C, strain CIN8 (second series), stronger effect = lower value",1.03
same,normalized growth,"locus YEL061C, strain CIN8, stronger effect = lower value",1.01
same,normalized growth,"locus YER015W, strain faa2, stronger effect = lower value",1.02
same,normalized growth,"locus YER016W, strain bim1, stronger effect = lower value",1.02
same,normalized growth,"locus YER110C, stronger effect = lower value",1
same,normalized growth,"locus YER111C, strain swi4, stronger effect = lower value",1.01
same,normalized growth,"locus YER155C, strain BEM2 (second series), stronger effect = lower value",1.01
same,normalized growth,"locus YER155C, strain BEM2, stronger effect = lower value",1
same,normalized growth,"locus YER167W, strain BCK2, stronger effect = lower value",0.998
same,normalized growth,"locus YFR010W, strain ubp6, stronger effect = lower value",0.986
same,normalized growth,"locus YGL078C, strain dbp3, stronger effect = lower value",0.99
same,normalized growth,"locus YGL086W, strain mad1, stronger effect = lower value",0.974
same,normalized growth,"locus YGL167C, strain pmr1, stronger effect = lower value",1.02
same,normalized growth,"locus YGL173C, strain kem1, stronger effect = lower value",1.01
same,normalized growth,"locus YGL227W, strain vid30, stronger effect = lower value",1.02
same,normalized growth,"locus YGL240W, strain doc1, stronger effect = lower value",1.02
same,normalized growth,"locus YGL248W, strain PDE1, stronger effect = lower value",0.99
same,normalized growth,"locus YGL253W, strain hxk2, stronger effect = lower value",1.02
same,normalized growth,"locus YGR078C, strain PAC10, stronger effect = lower value",0.977
same,normalized growth,"locus YGR135W, strain pre9, stronger effect = lower value",0.951
same,normalized growth,"locus YGR229C, strain SMI1, stronger effect = lower value",0.901
same,normalized growth,"locus YGR252W, strain gcn5, stronger effect = lower value",0.888
same,normalized growth,"locus YHR013C, strain ard1, stronger effect = lower value",0.895
same,normalized growth,"locus YHR027C, strain rpn1, stronger effect = lower value",1.03
same,normalized growth,"locus YHR030C, strain SLT2, stronger effect = lower value",1
same,normalized growth,"locus YHR079C, strain IRE1 (second series), stronger effect = lower value",0.994
same,normalized growth,"locus YHR094C, strain hxt1, stronger effect = lower value",0.997
same,normalized growth,"locus YHR129C, strain ARP1, stronger effect = lower value",1
same,normalized growth,"locus YHR142W, strain chs7, stronger effect = lower value",1.01
same,normalized growth,"locus YHR200W, strain rpn10, stronger effect = lower value",0.989
same,normalized growth,"locus YIL066C, strain RNR3, stronger effect = lower value",0.988
same,normalized growth,"locus YIL073C, strain SPO22, stronger effect = lower value",1.12
same,normalized growth,"locus YIL125W, strain kgd1, stronger effect = lower value",1
same,normalized growth,"locus YIR030C, strain dcg1, stronger effect = lower value",0.996
same,normalized growth,"locus YJL092W, strain hpr5, stronger effect = lower value",1.02
same,normalized growth,"locus YJL095W, strain BCK1 (second series), stronger effect = lower value",1.03
same,normalized growth,"locus YJL095W, strain BCK1, stronger effect = lower value",0.913
same,normalized growth,"locus YJL115W, strain asf1, stronger effect = lower value",1.02
same,normalized growth,"locus YJL129C, strain trk1, stronger effect = lower value",1.04
same,normalized growth,"locus YJL134W, strain LCB3, stronger effect = lower value",1
same,normalized growth,"locus YJL154C, strain vps35, stronger effect = lower value",1.01
same,normalized growth,"locus YJL164C, strain tpk1, stronger effect = lower value",1.02
same,normalized growth,"locus YJL166W, strain qcr8, stronger effect = lower value",1.01
same,normalized growth,"locus YJL168C, strain set2, stronger effect = lower value",1
same,normalized growth,"locus YJL187C, strain SWE1 (second series), stronger effect = lower value",0.983
